# A selection: hits, their analogues and other compounds. The true share with any hit is near 2.6%.
# TRPV1 PAM: human TRPV1 potentiation; TRPV1-expressing cells, Fluo-8 calcium influx, capsaicin EC20 potentiation; potentiation, % at 8.33 µM; 0.02% of 320,000 active; in the data active = potentiation above about 80%; inconclusive = between about 30% and that limit
#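 Cells expressing TRPV1 were dye-loaded with Fluo-8 and read kinetically: 10 s baseline, 3 min after compound (agonist portion), then 2 min after EC20 capsaicin (allosteric enhancer portion). Calcium-bound dye fluorescence at 480/520 nm.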
# KCNH2 3.1 block: inhibitors of human KCNH2 3.1 potassium channel isoform; U2OS KCNH2 3.1, thallium flux FluxOr; active compounds read low; activity change, % (tested at about 1.8 µM); 0.95% of 340,000 active;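 active = maximum activity change below -70%; inconclusive = maximum activity change from -70% to -50%; inactive = maximum activity change above -50%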;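 note: thallium influx rate constant from kinetic fluorescence after stimulation buffer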
#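 We transduce U2OS cells with the mutant 3.1 virus, culture them overnight, load FluxOr with Red40 quencher for 45 min, then add stimulation buffer and read kinetically for 2 min to derive a normalized rate constant.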
# p53 reactivator: re-activators of mutant p53; H1299 p53-A138V BP100-luciferase reporter, luminescence, 24 h; Potency, µM (series often up to 92.2 µM), hits mostly activators; 0.063% of 320,000 active; active = well fitted activation curve with a large enough effect; inconclusive = small, poorly fitted or top-dose-only effect; inactive = no such curve, though single readings can be large or run the other way; note: nearly all actives have a fitted effect of over 45% in size
#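 p53-null H1299 cells stably carrying temperature-sensitive p53-A138V and a BP100-luciferase reporter were pinned with compounds (4-point, 1:5 series) and held 24 hrs at 37 deg C. Luminescence was read 10 min after detection reagent.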
# ClpP mod: qHTS Assay for Activators of ClpP; ATP-dependent Clp protease proteolytic subunit (Bacillus subtilis (strain 168)), P80244; purified B. subtilis ClpP, FRET peptide cleavage, 20 min; Potency, µM (highest dose often 57.5 µM); 1.9% of 340,000 active; active = well fitted falling curve with a large enough effect; inconclusive = small, poorly fitted or top-dose-only effect; inactive = no such curve, though single readings can be large or run the other way; note: the source files actives as falling curves though it sought activators and does not explain the sign; nearly all actives have a fitted effect of over 65% in size
# Target sequence (P80244 whole entry, looked up): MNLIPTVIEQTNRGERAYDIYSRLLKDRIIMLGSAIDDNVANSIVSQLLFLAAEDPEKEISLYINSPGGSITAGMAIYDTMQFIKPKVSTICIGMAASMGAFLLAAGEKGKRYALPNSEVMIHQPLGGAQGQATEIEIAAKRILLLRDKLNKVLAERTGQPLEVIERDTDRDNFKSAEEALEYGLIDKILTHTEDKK
#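 Buffer: 100 mM Tris/HCl pH8, 100 mM KCl, 0.05% low protease BSA, 2.5% glycerol, 0.01% Tween-20. ClpP 10 microg/mL final; 20 min RT; delta FRET normalized to ADEP and DMSO controls.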
# hERG WT inh: KCNH2 (human, wildtype) channel inhibition | Q12809 | U2OS, BacMam KCNH2, thallium flux FluxOr; active compounds read low | activity change, % at 1.84 µM | 0.37% of 340,000 active | AID 720551;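 active = maximum activity change below -70%; inconclusive = maximum activity change between -70% and -50%; inactive = maximum activity change above -50%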
#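 U2OS cells transduced with wild-type KCNH2 virus are loaded with FluxOr dye for 45 min, and thallium flux is measured in kinetic reads before and after stimulation buffer. Rate constants are normalized to DMSO controls.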
# TRPV1 ag: agonists of human vanilloid receptor 1 (TRPV1); 0.19% of 320,000 active; TRPV1-expressing cells, Fluo-8 calcium influx, agonist mode; activation, % at 8.33 µM; Q8NER1; in the data active = activation above about 80%; inconclusive = between about 30% and that limit
#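 TRPV1-expressing cells were cultured overnight at 35.5C and loaded with Fluo-8 calcium dye for 40 to 90 min at room temperature. After a 10 s baseline, compound was added and calcium influx was read kinetically for 3 min (ex 480/em 520 nm).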
# Numbers stand for hits; n = inactive; u = inconclusive; x = not tested or not shown.
SMILES,TRPV1 PAM,KCNH2 3.1 block,p53 reactivator,ClpP mod,hERG WT inh,TRPV1 ag
Cc1ccc(-c2cc3nc(-c4ccc(Br)cc4)cc(N)n3n2)cc1,n,n,n,28µM,n,n
O=C(Nc1ccc(Cl)cc1)Nc1nnc(SCc2ccccc2)s1,n,n,28.2µM,n,n,n
CC(C)Cn1cc(C(=O)NCCCOC(C)C)c2c3ccccc3n(C)c2c1=O,n,n,n,28.2µM,n,n
CCN(C(=O)COC(=O)C(C)(C)Oc1ccc(Cl)cc1)c1c(N)n(Cc2ccccc2)c(=O)[nH]c1=O,x,n,x,n,n,x
Cc1nn2c(-c3ccco3)ccnc2c1-c1ccc(F)cc1,x,x,x,n,x,x
COc1ccc(C)cc1NC(c1nnc(-c2ccccc2)o1)c1ccc(F)cc1Cl (stereo not drawn),x,x,x,n,x,x
Cc1nn(CC(=O)OCCOc2ccc(Br)cc2)c(C)c1[N+](=O)[O-],n,-73,n,n,n,n
Cc1ccccc1OCCC(=O)OCC(=O)c1c(N)n(CC(C)C)c(=O)n(C)c1=O,x,u,x,28µM,n,x
Cc1ccnc(SCC(=O)c2ccc([N+](=O)[O-])cc2)n1,n,n,n,16µM,n,n
Cc1ccc2[nH]c(=O)c(-c3noc(C(C)C)n3)cc2c1,x,u,n,n,n,x
COc1ccccc1NC(=O)c1cc2c(-c3ccccc3)nn(-c3ccccc3)c2s1,x,x,x,n,x,x
CCC(C)c1ccccc1N1CC(C(=O)Nc2ccc(C)c(S(=O)(=O)N3CCOCC3)c2)CC1=O (stereo not drawn),n,-73,n,n,n,n
O=C(Nc1ccc(S(=O)(=O)N2CCCC2)cc1)C1CCN(S(=O)(=O)c2ccc(F)cc2)CC1,n,-106,n,u,n,u
Cc1cc(C)c(Cn2cnc3nc4c(cc3c2=O)CCCC4)c(C)c1,x,x,x,n,x,x
O=C(NCc1cccnc1)C1CCC(c2ccc(Cl)cc2)CC1 (stereo not drawn),n,n,n,28µM,n,115
Cc1cc(C)cc(NC(=O)c2oc3ccccc3c2COc2ccccc2)c1,n,n,n,25µM,n,n
O=c1[nH]nc(-c2ccccc2)c2ccccc12,n,-113,n,x,n,n
CC(=O)OCC1OC(Sc2cccc3cccnc23)C(OC(C)=O)C(OC(C)=O)C1OC(C)=O (stereo not drawn),n,n,n,16µM,n,n
CCCCNC(=O)CCn1c(=O)c2ccccc2n(Cc2cccc(Cl)c2)c1=O,x,x,x,n,x,x
COc1ccc(-c2oc3ccc(-c4cc(OC)c(OC)c(OC)c4)cc3c2-c2ccc(OC)cc2)cc1,x,n,x,n,n,x
CN(C)c1ccc(-c2ccnc3c2CC(C)(C(=O)Nc2cccc(C(F)(F)F)c2)O3)cc1 (stereo not drawn),x,x,x,n,x,x
CSc1nc2nc3c(cn2n1)C(=O)CC(c1ccccc1)C3 (stereo not drawn),n,n,n,n,n,n
O=[N+]([O-])c1ccc(/C=C/C2=NN(c3ccccc3)C(c3ccco3)C2)cc1 (stereo not drawn),n,-99.6,n,x,u,u
CC1(C)CC(=O)C2=C(C1)c1c(ccc3ccccc13)NC2c1ccc(OCC(=O)O)cc1 (stereo not drawn),n,n,n,n,n,n
Cc1cc(C)c(NC(=O)COC(=O)Cn2nc(-c3ccccc3)oc2=O)c(C)c1,x,n,n,22.4µM,n,x
SMILES,TRPV1 PAM,KCNH2 3.1 block,p53 reactivator,ClpP mod,hERG WT inh,TRPV1 ag
Cc1nc(N2CCN(c3ccccn3)CC2)c2c(C)c(C(=O)Nc3ccc(F)cc3F)sc2n1,n,-93,n,x,n,u
CCOC(=O)c1c(C)n(-c2ccccc2)c2ccc(OC(=O)c3ccccc3Cl)cc12,x,x,x,n,x,x
COc1cccc2cc(C(=O)NCC3CCCO3)c(=O)oc12 (stereo not drawn),n,n,n,n,n,n
COC(=O)c1[nH]c2cccc(OC)c2c1NC(=O)CCN1CCSCC1,n,n,n,x,n,n
COC(=O)c1sc2cccc(F)c2c1S(=O)(=O)Nc1ccc(C)cc1Cl,x,x,x,n,x,x
O=C1CC(c2nc(-c3cccc(Cl)c3)no2)CN1c1ccc2c(c1)OCCO2 (stereo not drawn),x,x,x,n,x,x
COc1ccc(-c2cc(C(=O)NCCc3ccc(OC)c(OC)c3)c3c(-c4ccc(F)cc4)[nH]nc3n2)cc1,x,x,x,n,x,x
Cc1ccccc1NC(=O)c1sc(Cl)nc1C,n,n,n,n,n,n
COc1cc(/C=N/NC(=O)C2COc3ccccc3O2)ccc1O (stereo not drawn),n,n,n,x,n,n
CN1CCN(C2=CC3=CC(=C(C#N)C#N)CCC3CC2)CC1 (stereo not drawn),n,u,n,x,n,184
COc1ccc(/C=N\NC(=O)c2ccc(F)cc2)cc1COc1ccccc1C(N)=O,n,x,n,n,n,n
CC(C(=O)N1CCN(C(=O)c2ccco2)CC1)n1sc2ccccc2c1=O (stereo not drawn),n,n,n,n,n,n
C/C(=N\NC(=O)C1(C)CC1(Br)Br)c1cccc(NC(=O)C2CCC2)c1 (stereo not drawn),n,n,n,22µM,n,n
CCN(CC)c1ccc2cc(-c3nc(-c4ccc(OC)cc4)cs3)c(=O)oc2c1,n,-132.5,n,n,-233.4,u
COc1ccc(N2CCN(C(=O)CCc3ccc(S(=O)(=O)NCC(C)C)cc3)CC2)cc1,n,n,n,25µM,n,n
COCCNC(=O)C1(C)CCCN(C(=O)c2ccc(C(=O)OC)cc2)C1 (stereo not drawn),x,x,x,n,x,x
O=C(CCSc1nnc2ccccn12)Nc1ccc(F)cc1,n,n,n,28µM,n,n
O=C(NC1CCN(Cc2ccc(Cl)cc2Cl)CC1)c1ccccc1,n,-84,n,n,n,n
Cc1ccc(S(=O)(=O)c2nnn3c2nc(NCc2ccccc2)c2sccc23)cc1,x,x,x,20µM,x,x
O=c1oc2ccccc2cc1-c1cn2ccccc2n1,n,n,n,x,n,n
Cc1ccccc1NC(=O)N1CCCC(c2nc(-c3ccc(C(C)C)cc3)no2)C1 (stereo not drawn),n,n,45µM,n,n,n
O=C(NCCCn1ccnc1)Nc1ccc2c(c1)OCO2,n,n,n,x,-112,n
CC(C)(C)S(=O)(=O)c1ccc2nc3c(n2c1)CCCC3,n,n,n,28µM,n,n
Cc1nnsc1C(=O)NC1CCCc2c1cnn2-c1ccc(C(C)(C)C)cc1 (stereo not drawn),n,n,n,n,n,85.2
Cc1c(O)c(CN2CCCC2)cc2c3c(c(=O)oc12)CCC3,n,n,n,u,n,n
CCCCNCCOCCOc1ccc(F)cc1,n,n,n,3.16µM,n,n
COC(=O)C1=C(C(=O)OC)[C@@H]2Nc3ccccc3[C@@]23C[C@@H](C(=O)OC)N(C(=O)c2ccc(Br)cc2)C3=N1,n,-114,n,n,n,n
O=C(C1CCCO1)N1CCN(Cc2c(O)ccc3ccccc23)CC1 (stereo not drawn),n,-95,n,u,n,n
Cc1cc(NC(=O)CCN2C(=O)C3C4C=CC(C4)C3C2=O)c2ccccc2n1 (stereo not drawn),n,-138,n,n,-133,n

# High-throughput results: PubChem BioAssay, National Center for Advancing Translational Sciences (NCATS)
